Laboratory results published in the supplement of paper PMC10338343.
± gives the standard deviation.

Each sequence was assayed on MILI (PIWIL2) piRISC loaded with piRNA #1 (26 nt) (assay: pre-steady-state target cleavage rate (min^-1); guide: piRNA #1 5'p-UGAGGUAGUAGGUUGUAUAGUAUCCA; MIWI and MILI are mouse PIWI proteins and EfPiwi is from a freshwater sponge; tags in brackets are library labels; higher = faster piRNA-guided slicing of the target). Settings: auxiliary factor: 500 nM mouse GTSF1.
In short: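 Three pooled Cleave-'n-Seq trials supplied the data, with k3 capped at 0.0001 min^-1. In each, […] transcribed, DNA-blocked target RNA library and 1 nM active affinity-purified piRISC with one synthetic guide reacted in HEPES–potassium acetate buffer at 33 °C for 0–8 or 0–960 min, with or without 500 nM GTSF1 partner protein. Uncleaved targets were sequenced and normalised to depth and to weakly complementary targets. A burst-and-steady-state fit provided the pre-steady-state cleavage rate.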
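Note: 1 nM active piRISC with 0.1 nM target library at 33 °C single turnover.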

First: GGAGACCUAUCUAUACAACCUACUACAUCA
Second: GGAGACCUAUCUAUACAACCUACUAGCCUCA
The “pre-steady-state target cleavage rate” value of the first is lower: 0.051 ± 0.0067 for the first, 0.147 ± 0.02 for the second.

First: GGAGACCUAUGAUAUCAACGUACUAGCUCA
Second: GGAGACCUAUCUAUACAUCCUACUACCACA
The “pre-steady-state target cleavage rate” value of the first is lower: < 0.0001 for the first, 0.209 ± 0.025 for the second.

Going from GGAGACCUAUCUAUACAACCGUACUACCUCA to GGAGAGGAUUCUAAACAACCUACUACCUCA, the “pre-steady-state target cleavage rate” value rises from 0.00775 ± 0.0032 to 0.149 ± 0.01.

Compared with GGAGACCUAUCUAUUACAACCUACUACCUCA, GGAGACCUAUGAUUACAACCUACUAACCUCA is lower in “pre-steady-state target cleavage rate” value: 0.0546 ± 0.0098 for the first, 0.0091 ± 0.0025 for the second.

Compared with GGAGACCUAUGUAUACAACGUACUACCACA, GGAGACGUUACUAAACAACCUACUACCUCA is higher in “pre-steady-state target cleavage rate” value: 0.00942 ± 0.003 for the first, 0.153 ± 0.012 for the second.

Going from GGAGACCUUACUAUACAACCUACAACGUCA to GGAGACCAUACUAUUCAUCCUACUACCUCA, the “pre-steady-state target cleavage rate” value rises from 0.0109 ± 0.0043 to 0.271 ± 0.019.

First: GGAGAGGAUUCUAUACUACCUACUACCUCA
Second: GGAGACCAUAGUAUAGAACCUACUACCUCA
The “pre-steady-state target cleavage rate” value of the first is higher: 0.161 ± 0.0097 for the first, 0.105 ± 0.011 for the second.

Going from GGAGAGGAUACUAUACAACGAACUACCUCA to GGAGACCUUACUAUAGAACCUACUACCUGA, the “pre-steady-state target cleavage rate” value rises from 0.0031 ± 0.0019 to 0.0254 ± 0.0086.

GGAGAGGAUACUAUACUACCUACUAGCUCA and GGAGACCAUAGUAUACAACCUACUUCCUCA are within error of each other in “pre-steady-state target cleavage rate” value: 0.0852 ± 0.013 for the first, 0.073 ± 0.014 for the second.

First: GGAGACCUAUGUAUAGAACGUACUACCUCA
Second: GGAGACCUAUGAUAUGUACCUACUUGCUCA
The “pre-steady-state target cleavage rate” value of the first is higher: 0.00362 ± 0.0018 for the first, < 0.0001 for the second.

First: GGAGACCUAUGAUAUGUACCUACUUGGAGA [g7:g13:cont:t1A]
Second: GGAGACCUAUGUUUACAACCUACUUCCUCA
The “pre-steady-state target cleavage rate” value of the first is lower: < 0.0001 for the first, 0.0114 ± 0.0056 for the second.

First: GGAGACCUAUGAUAUCUACCUACUACCUGA
Second: GGAGACCUAUCUAUACAACCUACAUCCUCA
The “pre-steady-state target cleavage rate” value of the first is lower: < 0.0001 for the first, 0.0186 ± 0.0046 for the second.

First: GGAGACCAUACUAAACAAGCUACUACCUCA
Second: GGAGACCUAUGUAUACAACCUUCUACCUCA
The “pre-steady-state target cleavage rate” value of the first is higher: 0.236 ± 0.018 for the first, 0.00351 ± 0.0017 for the second.

Compared with GGAGACCUAUGUAUACUACCUACUACCUCA, GGAGACCUAUCUAUACAACCUACUACCCA is higher in “pre-steady-state target cleavage rate” value: 0.0517 ± 0.008 for the first, 0.098 ± 0.019 for the second.

Compared with GGAGACCUAUCUAUACAACCAACUACCACA, GGAGACGAUACUAUAGAACCUACUACCACA is higher in “pre-steady-state target cleavage rate” value: 0.00574 ± 0.0023 for the first, 0.0976 ± 0.015 for the second.

GGAGACCUAUGUAUACAACCUACUACUCA and GGAGACCUUAGUAUACAACCUACUUCCUCA are within error of each other in “pre-steady-state target cleavage rate” value: 0.063 ± 0.013 for the first, 0.0515 ± 0.014 for the second.

Compared with GGAGACCUAUCUAUACAACUACUACCUCA, GGAGACGAUACUAUACAACCUACUACCUUA is higher in “pre-steady-state target cleavage rate” value: 0.00292 ± 0.0024 for the first, 0.228 ± 0.027 for the second.

Compared with GGAGACCUAUGAAUACAACGUACUACCUCA, GGAGACCUUACUAUAGUUCCUACUACCUCA is higher in “pre-steady-state target cleavage rate” value: 0.00541 ± 0.0019 for the first, 0.113 ± 0.0093 for the second.

GGAGACCUAUGAUAAUCAACCUACUACCUCA and GGAGACCUAUGAUAUGACCUACUACCUCA are within error of each other in “pre-steady-state target cleavage rate” value: 0.00294 ± 0.0029 for the first, 0.0053 ± 0.0031 for the second.

Going from GGAGACCUAUCUAUACAAGCUACUAGCUCA to GGAGACCUAUCUAUACAACCUACUUCCACA, the “pre-steady-state target cleavage rate” value falls from 0.0812 ± 0.018 to 0.0447 ± 0.011.
